Source: PubChem
Cruzain noTriton: inhibitors of Trypanosoma cruzi cruzain without detergent; Potency, µM, usual class: inhibitors; AID 1476; 2.3% of 200,000 active; P25779; purified cruzain, Z-FR-AMC fluorescence, no detergent; note: nearly all actives have a fitted effect of over 40% in size
Target sequence (P25779 123-467 limits assumed): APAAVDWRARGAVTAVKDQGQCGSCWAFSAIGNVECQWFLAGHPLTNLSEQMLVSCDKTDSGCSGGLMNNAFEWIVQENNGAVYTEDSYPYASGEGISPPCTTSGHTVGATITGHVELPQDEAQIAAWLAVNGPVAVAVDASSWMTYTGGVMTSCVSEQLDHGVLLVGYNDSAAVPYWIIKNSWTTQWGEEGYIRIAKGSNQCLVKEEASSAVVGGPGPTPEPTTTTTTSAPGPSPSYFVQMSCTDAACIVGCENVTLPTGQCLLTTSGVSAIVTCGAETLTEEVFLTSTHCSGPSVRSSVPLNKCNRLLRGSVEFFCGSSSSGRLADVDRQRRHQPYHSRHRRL
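Detergent-free condition (0.00005% Triton X-100) in acetate buffer pH 5.5 with DTT. 1.5 nM enzyme and compound were pre-mixed 15 min, then 2 uM Z-FR-AMC substrate added; reaction progress from fluorescence change between first and third reads (60 s).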
Cruzain Triton: blocks cruzain activity in presence of Triton detergent. P25779. purified cruzain, Z-FR-AMC fluorescence, 0.01% Triton. Potency, µM, hits mostly inhibitors. 0.43% of 200,000 active. AID 1478; note: nearly all actives have a fitted effect of over 40% in size
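In this qHTS format, compounds are incubated with 1.5 nM cruzain for 15 min at room temperature before 2 uM Z-FR-AMC is added. Release of AMC is followed at 360/450 nm, and progress is taken as the 60 s fluorescence difference.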
Each line names hits and unclear results; the compound was inactive in the other large screens. Compounds with a hit are over-represented: about 2.6% of the library has one in this group of screens. Calls come from the whole dose curve; as a rule, active = well fitted curve in the direction sought with a large enough effect; inconclusive = small, poorly fitted or top-dose-only effect, or another doubt; inactive = no such curve, though single readings can be large; an effect the other way counts as inactive or inconclusive.

O=C(NC1=NCCS1)c1csc2ccccc12	Cruzain noTriton 16µM
Cc1nn(C)c(C)c1S(=O)(=O)N(CC(=O)N1CCN(c2ccccc2)CC1)c1ccc(C(C)C)cc1	none
O=C(COc1ccc(/C=N/NC(=O)c2cc3ccccc3o2)cc1Cl)Nc1ccccc1	Cruzain noTriton 20µM, Cruzain Triton 22µM
COc1ccccc1Nc1nc(-c2sc(NC(=O)CC(C)C)nc2C)cs1	Cruzain noTriton inconclusive
Cn1c(=O)n(C/C=C/c2ccccc2)c(=O)c2c1nc1n2CCN1c1ccc(F)cc1	none
O=C(CS(=O)(=O)c1ccc(Cl)cc1)Nc1nc2ccc(Br)cc2s1	Cruzain noTriton 7.9µM
O=C(Nc1cccc(S(=O)(=O)Nc2ccccc2Cl)c1)c1ccc(Cl)nc1	none
COc1ccc(OCC(=O)N(C)Cc2ccccc2)cc1	none
COc1ccc(Cn2c(O)c(C=Nc3ccc(OC)cc3)c3ccccc3c2=O)cc1	Cruzain noTriton 12.6µM
CC(=O)c1cccc(NC(=O)c2ccc3c(c2)N(Cc2ccc(C)cc2)CCS3)c1	Cruzain noTriton 13µM
CC(=O)Nc1nc(C)c(-c2csc(Nc3ccc(O)cc3)n2)s1	Cruzain noTriton 12.6µM
CCn1cc(C(=O)NCCc2ccc(Cl)cc2)c(=O)c2cc(S(=O)(=O)N3CCC(C)CC3)ccc21	none
Cn1cccc1-c1nc2ccc(NC(=O)c3ccco3)cc2[nH]1	none
CCOC(=O)COc1ccccc1-c1ccno1	Cruzain noTriton 25.1µM, Cruzain Triton inconclusive
Cc1ccc(C2=Nc3ccccc3N(CC(=O)Nc3ccccc3F)C(=O)C2)cc1C	none
COc1ccc(NC(=O)CSc2nc(-c3ccc(OC)cc3)cc(=O)[nH]2)cc1	none
Cc1ccc(S(=O)(=O)CC(=O)Nc2nc3c(C)cccc3s2)cc1	Cruzain noTriton 25µM
CCOc1ccc(S(=O)(=O)NCCc2csc(-c3ccc(Cl)cc3)n2)cc1	none
COc1cc(Cl)c(C)cc1NC(=O)CSc1ncc(S(=O)(=O)c2ccc(C(C)(C)C)cc2)c(=O)[nH]1	Cruzain Triton 28µM
O=C(Cn1c(=O)n(Cc2ccc(C(=O)NCc3ccccc3Cl)cc2)c(=O)c2ccccc21)Nc1ccc(F)cc1	Cruzain noTriton 12.6µM
O=S(=O)(Nc1ncnc2sc3c(c12)CCC3)c1ccc2ccccc2c1	Cruzain noTriton 32µM
CC(CNC(=O)C1CCN(C(=O)c2cc3sccc3n2C)CC1)c1ccccc1 (stereo unspecified)	Cruzain noTriton inconclusive
CC1CCc2c(cc(-c3ccccc3)n2-c2ccc(C(=O)NC(C)C)cc2)C1 (stereo unspecified)	none
COc1ccc(-c2oc(NC(=O)c3ccc(C)cc3)c(C#N)c2-c2ccc(OC)cc2)cc1	Cruzain noTriton 13µM
Cc1ccc(F)cc1NCC(=O)Nc1ccc(Br)cc1	none
O=C(Oc1ccc2c(=O)c(Oc3ccc4ccccc4c3)coc2c1)c1cncc(Br)c1	Cruzain noTriton 3.2µM
COc1ccc2c(C)c(CCC(=O)NCCc3ccccc3OC)c(=O)oc2c1	none
COc1ccc(NC(=O)C2=C(C)Nc3nc(SCc4ccccc4C)nn3C2c2cc(OC)c(O)c(OC)c2)cc1 (stereo unspecified)	Cruzain noTriton 10µM
CCCCCn1c(-c2ccc(OC)c(OC)c2)nc2ccccc21	none
CCc1cccc(N2C(=O)CS(=O)(=O)C23C(=O)N(Cc2ccccc2)c2ccc(C)cc23)c1 (stereo unspecified)	Cruzain noTriton 1.6µM
Cc1oc(-c2ccc(C(=O)NCc3ccccc3)cc2)nc1CS(=O)(=O)c1ccccc1	Cruzain noTriton inconclusive
COc1ccc(OC)c(NC(=O)CC2SC(=Nc3ccc(F)cc3)N(CCC3=CCCCC3)C2=O)c1 (stereo unspecified)	Cruzain noTriton 20µM
C[C@@H](C(=O)Nc1ccc2ccccc2c1)[C@H]1C[C@]1(C)[C@H](NS(=O)(=O)c1ccc(-c2ccccc2)cc1)c1ccccc1	Cruzain noTriton 3.2µM
CCOc1ccccc1NC(=O)Nc1ccc(Cl)cc1	none
O=C(Nc1cccc(-c2nc3ccccc3[nH]2)c1)c1ccco1	none
Cc1ccc(CCNS(=O)(=O)c2cc(-c3cc(C)no3)ccc2C)cc1	none
O=C(O)[C@H](C1NCCS1)N1C(=O)c2ccccc2C1=O (stereo partly specified)	none
Cc1ccc(NC(=O)NC(=O)COc2ccc(Cl)cc2Cl)c(C)c1	Cruzain noTriton 13µM
Cc1cccc(C)c1OCC(=O)N=Nc1c(O)[nH]c2ccc(Br)cc12	none
COc1ccc(C2CC(=O)c3cc(-c4nc(-c5cccc([N+](=O)[O-])c5)cs4)c(=O)n(-c4ccccc4C)c3C2)cc1 (stereo unspecified)	none
O=C(NCCc1ccccc1)c1ccc2c(c1)N(Cc1ccc(F)cc1)C(=O)CS2	none
CC(C)CCNC(=O)c1ccc2c(c1)N(Cc1ccccc1F)C(=O)c1ccccc1S2=O (stereo unspecified)	none
CC(C)Oc1ccc(C(=O)N2CCC(c3nc4ccccc4o3)CC2)cc1	none
CCn1c(SCc2ccccc2C)nc(=O)c2c(C(=O)OC)cc(C3CC3)nc21	none
O=C(O)[C@@H]1CCCN1Cc1c[nH]c2ccccc12	none
Cc1ccc(C)c(S(=O)(=O)ON2C(=O)c3ccccc3C2=O)c1	Cruzain noTriton 10µM, Cruzain Triton 12.6µM
COC(=O)c1ccc(-c2nc3cc(N)ccc3o2)cc1	none
NNc1nnc(-c2ccccc2)c(-c2ccccc2)n1	none
CC[C@@]1(O)C(=O)COc2c1cc1n(c2=O)Cc2c-1nc1cccc(C(C)C)c1c2[Si](C)(C)C	none
O=C(c1cn(-c2ccccc2)nc1-c1ccccc1)n1nnc2ccccc21	Cruzain noTriton inconclusive
CCCCOC(=O)CCn1[nH]c(=O)c2ccccc2c1=O	none
CC(=O)Oc1cc2c(c(C)c1OC(C)=O)CC=C1[C@]3(C)CC[C@]4(C)CC[C@@](C)(C(=O)O)CC4[C@]3(C)CC[C@]12C (stereo partly specified)	none
O=S(=O)(c1ccc(F)cc1)N(Cc1nc(-c2ccc(Cl)cc2)no1)C1CCCCC1	none
O=Nc1c(O)n(Cc2ccc(Cl)cc2)c2ccccc12	none
Cc1ccc(S(=O)(=O)Nc2nc3ccccc3nc2NCc2ccco2)cc1	Cruzain noTriton inconclusive
CC(C)CCn1c(=O)c2sccc2n2c(CCCC(=O)NCc3ccc(F)cc3)nnc12	none
CCOC(=O)COc1ccc2nsnc2c1Cl	none
O=C(Nc1ccc2c(c1)CCC2)c1cc(S(=O)(=O)N2CCN(c3ccccc3)CC2)ccc1Cl	Cruzain noTriton 4µM
Cc1ccc(-c2nnc(Nc3ccccc3)c3ccccc23)cc1S(=O)(=O)NCc1nc2ccccc2[nH]1	Cruzain noTriton inconclusive
O=C(NCCCN1CCN(c2ccc(F)cc2)CC1)c1ccc2nc(Cc3ccccc3)oc2c1	none
CC(C)CC(=O)C[C@H](O)C(Cl)(Cl)Cl	none
CCc1ccc(NC(=O)Cn2nc(C(F)(F)F)c3c2CCC3)cc1	none
C[C@@H](C(=O)Nc1ccc2ccccc2c1)[C@H]1C[C@]1(C)[C@H](NS(=O)(=O)c1ccc2ccccc2c1)c1ccccc1	Cruzain noTriton 10µM
CCNc1cc(N2CCN(S(=O)(=O)c3ccc4c(c3)CCCC4)CC2)ccc1[N+](=O)[O-]	Cruzain noTriton 5µM
CCN(CCCNC(=O)CN1N=C(c2ccc(OC)cc2)CCC1=O)c1cccc(C)c1	none
N#C/C(=C\c1ccccc1)c1nc(-c2cc3c(ccc4ccccc43)oc2=O)cs1	none
Sc1ccc2ccccc2c1CNCc1ccccc1	none
